HCV inh: qHTS Assay for Inhibitors of Hepatitis C Virus (HCV) | 3.4% of 340,000 active | AID 651820, 2012 | Potency, µM (highest dose often 41.8 µM), inactives show at the highest dose activity change, negative = inhibition, usual class: inhibitors | Huh7.5.1 HCVcc-Cre infection, luciferase reporter, 44 h
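Reporter virus HCVcc-Cre (~0.5 moi) infects cells exposed to compound; seeding density 1,000 cells/well with 4 h settling beforehand. Luminescence, 15 sec read, taken 44 h post-infection following a 15 min RT substrate incubation.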
Lassa entry inh: qHTS for Inhibitors of binding or entry into cells for Lassa Virus. Lassa virus pseudotype entry inhibition, cell reporter. Potency, µM (titrated, usually from 37.9 µM), without a hit: at the highest dose activity change, negative = inhibition, most hits filed as inhibitors. 1.2% of 300,000 active. AID 540256, 2011; calls by dose curve; tested in HEK293 cells; note: nearly all actives have a fitted effect of over 50% in size
RE007 growth inh: qHTS Assay for Inhibitors of the HIV-1 protein Vpr; S. pombe RE007 Vpr strain, BacTiter-Glo ATP luminescence, 24 h; Potency, µM (series often up to 92.2 µM), without a hit: at the highest dose activity change, negative = less growth, actives largely listed as inhibitors; 0.21% of 360,000 active; AID 651644, 2012; active = well fitted falling curve with a large enough effect; inconclusive = small, poorly fitted or top-dose-only effect; inactive = no such curve, though single readings can be large or run the other way; note: nearly all actives have a fitted effect of over 50% in size
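Fission yeast strain RE007, carrying one chromosomally integrated HIV-1 vpr copy, was seeded at OD 0.01 in PMG+AL medium with 23 nL pinned compound. After 24 h at 30 °C and 99% humidity, viability was read by BacTiter-Glo luminescence.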
FMDV antiviral: High Throughput Screening for Foot and Mouth Disease Virus Antivirals; FMDV antiviral cell-based qHTS; 1.2% of 410,000 active; AID 1159524, 2015; Potency, µM (doses to about 57.9 µM), for the others: at the highest dose activity change, negative = inhibition, hits mostly inhibitors; calls by dose curve; tested in HEK293T cells; note: read-out not given here; nearly all actives have a fitted effect of over 45% in size
Marburg entry inh: qHTS for inhibitors of binding or entry into cells for Marburg Virus; Marburg virus pseudotyped entry inhibition, cell reporter; Potency, µM (highest dose often 37.8 µM), for inactives: at the top dose activity change, negative = inhibition, most hits filed as inhibitors; 1.8% of 300,000 active; calls by dose curve; tested in HEK293 cells
Sm TGR inh: qHTS Assay for the Inhibitors of Schistosoma Mansoni Peroxiredoxins; purified TGR, DTNB reduction, TNB absorbance 405 nm; 3% of 360,000 active; Schistosoma mansoni thioredoxin glutathione reductase (TGR), Q962Y6; Potency, µM (top dose mostly 114 µM), inactives show top-dose activity change, negative = inhibition, actives largely listed as inhibitors; note: nearly all actives have a fitted effect of over 60% in size
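TGR 20 nM + NADPH 100 uM (dispensed conc.), cpd preinc 15 min RT; start with NADPH (500 uM addition) then DTNB (15 mM addition). Kinetic TNB absorbance, 405 nm filter. Four-parameter Hill fit across titration.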
Starred values were filed as active, the others as inactive; ? = inconclusive; . = not tested or not shown; [ ] = another dose, or the depositor's remark. A selection: hits, their analogues and other compounds. The true share with any hit is near 7.2%. Unless noted, calls come from the whole dose curve; as a rule, active = well fitted curve in the direction sought with a large enough effect; inconclusive = small, poorly fitted or top-dose-only effect, or another doubt; inactive = no such curve, though single readings can be large; an effect the other way counts as inactive or inconclusive. % is set by controls: 0 for no effect and ±100 for the full control effect; potency is the fitted concentration of half-maximal effect.

SMILES	HCV inh	Lassa entry inh	RE007 growth inh	FMDV antiviral	Marburg entry inh	Sm TGR inh
Cc1ccc(-n2nc(CO)c(C(=O)NCc3ccccn3)n2)cc1C	.	7%[46.1 µM]	.	1%	?	-5%
CCOc1ccc(NC(=O)c2c(NCc3ccc(C)o3)sc3c2CCC(C)C3)cc1 (configuration not stated)	.	4%[46.1 µM]	.	19%	.	25µM*
O=C(Cn1nc2ccccc2n1)N/N=C/c1cc([N+](=O)[O-])ccc1O	?	?	-8%	-13%	10µM*	-7%
O=C(CN(Cc1ccco1)Cc1cccs1)N1CCN(S(=O)(=O)c2cccc(F)c2)CC1	?	.	-12%	-11%	.	40µM*
O=C(NCc1ccco1)/C(=C\c1ccco1)NC(=O)c1ccc(Br)o1	6%	-5%	-19%	17%	-16%	28µM*
Cc1nc2ccccn2c1C(=O)/C=C/c1cccc([N+](=O)[O-])c1	13%	.	-12%	6.3µM*	.	.
CN(C)C(CNC(=O)c1cccc(S(=O)(=O)N2CCN(c3ccccc3)CC2)c1)c1ccccc1 (configuration not stated)	13µM*	.	-9%	-24%	.	.
Cc1cc(C)n(-c2cccc(C(=O)NCC3Cc4cc(Cl)cc(-c5cnccn5)c4O3)c2)n1 (configuration not stated)	.	.	.	-18%	.	.
CCOc1ccc(CNC(=O)c2ccc(NC(=O)N3CCSc4ncccc43)cc2)cc1	.	2%[46.1 µM]	.	-13%	.	22%
O=Cc1ccc(O)c2ncccc12	?	?	?	-15%	?	-18%
CC(=O)Oc1ccc(C2=Cc3ccc(OC(C)=O)cc3OC2C)cc1 (configuration not stated)	?	6.3µM*	-3%	7%	?	.
COc1ccc(N(CC(=O)NCCSCc2ccco2)S(=O)(=O)c2ccccc2)cc1	-19%	-17%[46.1 µM]	7%	-25%	?	?
Cc1ccccc1OCC(=O)N(Cc1ccco1)c1c(N)n(Cc2ccccc2)c(=O)[nH]c1=O	2%	.	-16%	-9%	.	45µM*
CCN(CC)CCCNc1oc(-c2cccc(Cl)c2)nc1C#N	?	-2%	-9%	-14%	16µM*	2%
COc1ccc(C(=O)Nc2ccc(/C(C)=N/NC(=O)c3ccccc3O)cc2)cc1OC	?	13%	2%	-4%	13µM*	-3%
COc1ccc(Cn2c(=O)c3oc4ccccc4c3n(CC(=O)Nc3cc(C)cc(C)c3)c2=O)cc1	.	?	.	-9%	.	-10%
Cc1ccc(/C=C/C(=O)c2c(C)nc3ccccn23)cc1	9%	-29%	-4%	-10%	?	10%
CC(C)=CCc1c2c(c3occ(-c4ccc(O)c(O)c4)c(=O)c3c1O)C=CC(C)(C)O2	?	16µM*	-2%	?	?	.
COc1ccccc1OCC(=O)Nc1sc2c(c1C(=O)NCC1CCCO1)CCC2 (configuration not stated)	0.89µM*	-7%	9%	.	?	-31%
COc1cccc(CC2(CO)CCCN(Cc3ccc(CO)o3)C2)c1 (configuration not stated)	9%	-9%[46.1 µM]	3%	-10%	-24%[46.1 µM]	-26%
COc1ccc(-c2nnc3sc(-c4c(OC)cccc4OC)nn23)cc1	.	.	.	.	-2%	.
COCCn1nnnc1C(c1cccs1)N1CCN(c2nc3ccccc3s2)CC1 (configuration not stated)	?	-29%	-1%	?	?	11%
CC1CCCCN1C(=O)CCc1nnc(Cc2c[nH]c3ccccc23)o1 (configuration not stated)	-2%	.	18%	1%	.	35µM*
CC(C)(C)c1ccc(Cn2cnc(-c3ccc([N+](=O)[O-])cc3)c2)cc1	?	8.9µM*	7%	12%	?	-7%
N#Cc1c(N2CCCC(O)C2)nc(N)c2c(N)nc3c(c12)CC(=O)N3C12CC3CC(CC(C3)C1)C2 (configuration not stated)	4µM*	8.2µM*	5%	-26%	?	?
SMILES	HCV inh	Lassa entry inh	RE007 growth inh	FMDV antiviral	Marburg entry inh	Sm TGR inh
N#Cc1nccnc1S(=O)(=O)c1cccs1	-20%	1%	-10%	?	-35%	0.1µM*
Cc1c(C)n(Cc2ccccc2)c2ncnc(N)c12	10µM*	-4%	-5%	0%	-11%	0%
Cc1cc(C)cc(-n2c(C)cc(/C=N/NC(=O)c3cccc([N+](=O)[O-])c3C)c2C)c1	4µM*	?	-8%	?	?	5%
Cc1nn(C)c2c1c(C(F)(F)F)cc(=O)n2CC(=O)N1CCC(C)CC1	.	19%[46.1 µM]	.	-9%	.	-3%
COc1cccc(C(=O)CN2CCN(S(=O)(=O)c3ccc(Cl)cc3)CC2)c1	.	-5%[46.1 µM]	.	-12%	.	22µM*
C#Cc1cccc(C(=O)NCc2nc(-c3ccccc3NC(=O)C3CCCO3)oc2C)c1 (configuration not stated)	.	.	.	-7%	.	.
CCC[C@@H]1Cc2c(sc3nc(SC)nc(N)c23)CO1	.	.	.	.	0%[46.1 µM]	.
CCOC(=O)C1=C(CC)OC(N)=C(C#N)C1c1cc(OC)ccc1OC (configuration not stated)	2%	-4%	-5%	-15%	9%	-1%
O=C(Nc1nnc2n1CCS2)c1ccccc1C(F)(F)F	.	16%[46.1 µM]	.	0%	.	3%
O=C(CCC1CCCN(C(=O)c2ccc3c(c2)OCO3)C1)N1CCN(c2ccccn2)CC1 (configuration not stated)	10µM*	-26%[46.1 µM]	0%	-1%	?	12%
COCCCn1c(SCC(=O)N2CC(=O)Nc3ccccc32)nnc1-c1ccoc1C	25%	15%	7%	1%	-1%	0%
COc1ccc(C2NC3=C(CCC3)C3(C#N)C4(N=C(N)C23C#N)OCCO4)cc1 (configuration not stated)	10%	1%	-16%	?	1%	-34%
NS(=O)(=O)C#Cc1ccccc1	.	5.8µM*	.	?	?	.
Cc1cccc(NC(=O)c2ccc([N+](=O)[O-])s2)n1	16%	.	16µM*	24%	.	0%
CCOC(=O)C1CCCN(S(=O)(=O)c2ccc(S(N)(=O)=O)cc2)C1 (configuration not stated)	?	-14%[46.1 µM]	7%	-27%	?	0%
COc1cccc(Nc2nc3ccc(C)cc3nc2-n2nc(C)cc2C)c1	.	28%[46.1 µM]	.	-10%	16%[46.1 µM]	9%
COc1ccc(-c2nc3c(c(=O)[nH]c(=O)n3Cc3ccccc3)n2C)cc1	-1%	-18%	16%	?	10%	1%
COc1cccc2c1C(=O)c1c(O)c3c(c(O)c1C2=O)CC(O)(C(C)=O)CC3OC1CC(N(C)C)C(O)C(C)O1 (configuration not stated)	0.56µM*	?	-13%	1%	?	.

Source: PubChem (National Center for Advancing Translational Sciences (NCATS))
